Drawing on PubChem BioAssay (NCI), this text covers growth for 9 molecules.

About 83,000 compounds went through this panel and 20% of them were active in at least one assay; those are over-represented in the sample as a whole.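 Treatment: one concentration, 48 hours, 96-well format. Scoring: percent growth, with anything below 10 considered active.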 Unmarked numbers belong to inactive results. Calls of active or inactive are those of the source.

Holding throughout (test): NCI-60 one-dose screen, 48 h (100 = growth as untreated, 0 = no growth, -100 = all killed)
Experiment [1] relates to SR leukemia. As to conditions: 10 µM unless noted.
Experiment [2] concerns RPMI-8226 leukemia. As to conditions: 10 µM unless noted.
The subject of experiment [3] is OVCAR-8 ovarian. As to conditions: 10 µM unless noted.
Experiment [4] has as its system OVCAR-5 ovarian. As to conditions: 10 µM unless noted.
The test system of experiment [5] is OVCAR-4 ovarian. As to conditions: 10 µM unless noted.
Experiment [6] relates to SK-OV-3 ovarian. As to conditions: 10 µM unless noted.
The test system of experiment [7] is IGROV1 ovarian. As to conditions: 10 µM unless noted.
Experiment [8] relates to OVCAR-3 ovarian. As to conditions: 10 µM unless noted.
In experiment [9] the test system is HS 578T breast. As to conditions: 10 µM.
Experiment [10] concerns NCI/ADR-RES ovarian. As to conditions: 10 µM unless noted.
Experiment [11] has as its system T-47D breast. As to conditions: 10 µM unless noted.
For experiment [12], the system named is BT-549 breast. As to conditions: 10 µM unless noted.
Experiment [13] has as its system MDA-MB-435 melanoma. As to conditions: 10 µM unless noted.
Experiment [14] has as its system SW-620 colon. As to conditions: 10 µM unless noted.
Experiment [15] has as its system HCT-116 colon. As to conditions: 10 µM unless noted.
Experiment [16] relates to HCC-2998 colon. As to conditions: 10 µM.
For experiment [17], the system named is KM12 colon. As to conditions: 10 µM unless noted.
For experiment [18], the system named is MCF7 breast. As to conditions: 10 µM unless noted.

As for `CCC1(/C=N/NC(N)=S)NC(=O)NC1=O` (stereo not drawn), the growth in [1] was 91.1%; in experiment [2], 103%; in experiment [3] it was 98.1%; in experiment [4], 109%; in [5] it was 109%; in experiment [6], 83.9%. Moreover, the growth in [7] is 113%; in [8], 119%; in experiment [9] it was 104%; in experiment [10], 111%; in experiment [11], 104%; in [12], 103%. Further, the growth in [13] was 105%; in experiment [14] it was 114%; in experiment [15] it was 101%; in experiment [16], 115%; in experiment [17], 113%.
Regarding `CCCc1cc2cc(-n3nc(C)c4c3CC(C)(C)CC4=O)cc(NC3CCC(O)CC3)c2c(=O)[nH]1` (stereo not drawn), the growth in [1] was 23.8%; in [2], 15.2%; in [3], 33%; in experiment [4], 50.5%; in experiment [5] it was 64.7%; in [6], 6.8% (active). For the same molecule, the growth in experiment [7] is 36.9%; in [8] it was 23.2%; in [9], 47.4%; in experiment [10], 45.5%; in experiment [11] it was 38.2%; in [12], 29.2%. Further, the growth is 20.8% in experiment [13]; 24.9% in [14]; 25.4% in experiment [18]; 11.3% in experiment [15]; 24.7% in [16]; 4.71% (active) in experiment [17].
As to `CSC1=C(N)C(=O)c2[nH]cc(CO)c2C1=N`, the growth was 6.06% (active) in [1]; -32.9% (active) in [2]; -62% (active) in experiment [3]; -76% (active) in experiment [4]; -95.7% (active) in [5]; -94.4% (active) in [6]. Moreover, the growth is -62.5% (active) in experiment [7]; -74.8% (active) in [8]; 5% (active) in [9]; -23% (active) in experiment [10]; -43.8% (active) in experiment [11]; -93.5% (active) in experiment [12]. Also, the growth in [13] is -84.1% (active); in [14], -56.2% (active); in [18] it was -41.8% (active); in [17], -63.4% (active).
With `Cc1ccc2oc(=O)cc(-c3cc(-c4cc5ccccc5oc4=O)nc(N)c3C#N)c2c1`, the growth is 74.3% in experiment [1]; 72.9% in experiment [2]; 61.1% in experiment [3]; 101% in [4]; 8.25% (active) in [5]; 78.8% in experiment [6]. Further, the growth in [7] was 81.6%; in experiment [8] it was 77.1%; in [9], 70.7%; in experiment [10], 80.4%; in experiment [11] it was 59.7%; in experiment [12], 57.2%. Also, the growth in experiment [13] is 65.7%; in [14], 83.5%; in experiment [15] it was 51.4%; in experiment [16], 93%; in experiment [17], 65.7%.
As to `COC[C@@H](C)n1c(C2CCOCC2)nc2c1C1C=C(OC)C(c3c(C)noc3C)=CC1N=C2` (stereo partly drawn), the growth was 31.1% in experiment [1]; 10.4% in [2]; 57.1% in experiment [3]; 70.3% in experiment [4]; 42.8% in experiment [5]; 39.6% in experiment [6]. For the same molecule, the growth in experiment [7] was 39.4%; in [8], 28.9%; in experiment [9], 35%; in experiment [10], 43.4%; in experiment [11], 44.6%; in [12], 62.6%. The growth in experiment [13] is 41.6%; in experiment [14] it was 72.1%; in [18], 15.5%; in experiment [16], 52.7%; in experiment [17], 43%.
Take `O=C(CNc1nnc(-c2ccc(Cl)cc2)o1)Nc1ccc(-c2nc3ccccc3s2)cc1`: the growth was 71.8% in experiment [1]; 95.4% in experiment [2]; 103% in experiment [3]; 116% in [4]; 103% in experiment [5]; 117% in experiment [6]. Further, the growth in [7] is 94.1%; in experiment [8], 97.7%; in [9], 96.9%; in experiment [10], 98.9%; in experiment [11], 79.9%; in experiment [12], 87%. In addition, the growth in experiment [13] was 97.1%; in [14] it was 110%; in [18] it was 34.5%; in experiment [15] it was 89.8%; in experiment [17], 97%.
On to `O=C1CSC(c2c(F)cccc2Cl)N1NC(=O)C(O)(c1ccccc1)c1ccccc1` (stereo not drawn), for which the growth in experiment [1] is 95.5%; in [2], 94%; in experiment [3] it was 98.3%; in experiment [4] it was 103%; in [5], 97.4%; in experiment [6], 101%. The growth in experiment [7] was 72%; in [8] it was 100%; in [9], 90.1%; in experiment [10], 95.4%; in experiment [11] it was 93.3%; in experiment [12] it was 104%. For the same molecule, the growth in experiment [13] is 104%; in [14] it was 99.9%; in experiment [18] it was 110%; in experiment [15] it was 94.8%; in experiment [17], 108%.
On to `Cc1sc2c(c1C)c(=O)nc1c(-c3nc4ccccc4s3)n[nH]n12`, for which the growth was 88.5% in experiment [1]; 87.9% in experiment [2]; 97.9% in experiment [3]; 110% in experiment [4]; 99.6% in experiment [5]; 91.4% in [6]. The growth was 94.2% in experiment [7]; 98.2% in experiment [8]; 93.3% in experiment [9]; 93.7% in [10]; 85.2% in [11]; 101% in experiment [12]. In addition, the growth in experiment [13] was 110%; in [14], 104%; in experiment [18] it was 79.6%; in experiment [15] it was 90%; in [17], 98.7%.
In the case of `Cc1ccc(-[n+]2c3cc(N)c(C)cc3nc3cc(C)c(Nc4ccccc4)cc32)cc1`, the growth is -39.1% (active) in experiment [1]; -36.5% (active) in experiment [2]; -6.17% (active) in experiment [3]; -61.3% (active) in experiment [4]; -38.7% (active) in experiment [5]; -90.4% (active) in experiment [6]. Also, the growth was -59.5% (active) in experiment [7]; -97.4% (active) in experiment [8]; 18.8% in experiment [9]; -21.8% (active) in [10]; -74.7% (active) in experiment [11]; -73.6% (active) in experiment [13]. For the same molecule, the growth in [14] was -71.8% (active); in experiment [18] it was -81.8% (active); in [15] it was -100% (active); in experiment [16], -98% (active); in [17], -92.7% (active).
